According to PubChem BioAssay AID504815 (NMMLSC, 2011):
Entries with a potency or affinity are not part of this list. The source made the active and inactive calls.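 How the source made its calls: active means compounds with a tight curve fit, inhibition span over 25% and half-maximal concentration below 10 µM; inactive means the rest.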

Biological target: Beta-adrenergic receptor kinase 1 (Homo sapiens) (UniProt P25098)
Experiment: Concentration-response of GRK2 aptamer binding blockers, biochemical bead flow cytometry, cherry pick 2 (AID 504815)

Chain of Beta-adrenergic receptor kinase 1 (Homo sapiens) (P25098 whole entry, looked up): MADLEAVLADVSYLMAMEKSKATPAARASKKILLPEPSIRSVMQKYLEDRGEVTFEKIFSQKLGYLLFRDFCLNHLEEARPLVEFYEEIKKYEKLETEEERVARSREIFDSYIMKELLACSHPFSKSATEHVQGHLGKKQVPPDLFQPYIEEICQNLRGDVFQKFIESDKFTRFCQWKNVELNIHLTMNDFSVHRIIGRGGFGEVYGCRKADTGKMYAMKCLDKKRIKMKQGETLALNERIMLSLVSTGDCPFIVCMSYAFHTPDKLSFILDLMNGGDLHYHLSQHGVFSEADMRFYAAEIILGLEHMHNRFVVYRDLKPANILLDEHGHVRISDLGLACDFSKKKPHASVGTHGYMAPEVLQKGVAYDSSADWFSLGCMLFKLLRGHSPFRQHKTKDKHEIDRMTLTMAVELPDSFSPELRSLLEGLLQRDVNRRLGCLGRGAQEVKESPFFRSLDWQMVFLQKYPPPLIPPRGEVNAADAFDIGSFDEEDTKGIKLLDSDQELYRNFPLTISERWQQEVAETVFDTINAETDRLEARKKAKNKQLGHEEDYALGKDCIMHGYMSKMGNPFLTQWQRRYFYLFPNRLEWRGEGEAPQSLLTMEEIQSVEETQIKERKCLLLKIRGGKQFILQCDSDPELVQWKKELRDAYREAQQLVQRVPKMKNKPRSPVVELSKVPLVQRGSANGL

Structure (SMILES)	outcome
COC(=O)c1ccc(NC(=O)CCS(=O)(=O)c2ccc(Br)cc2)cc1	inactive
CCc1ccccc1NC(=O)CCS(=O)(=O)c1ccc(Br)cc1	inactive
O=C(CCS(=O)(=O)c1ccc(Br)cc1)NCCc1ccc(Cl)cc1	inactive
O=C(CCS(=O)(=O)c1ccc(Br)cc1)NCc1ccco1	inactive
O=C(CCS(=O)(=O)c1ccc(Br)cc1)NCc1cccs1	inactive
CCc1ccccc1NC(=O)CCS(=O)(=O)c1ccc(OC)cc1	inactive
COc1ccc([N+](=O)[O-])cc1NC(=O)CCS(=O)(=O)c1ccc(Br)cc1	inactive
COc1ccc(CNC(=O)CCS(=O)(=O)c2ccc(Br)cc2)cc1	inactive
O=C(CCS(=O)(=O)c1ccc(Br)cc1)NCc1ccc(F)cc1	inactive
COc1ccc(Cl)cc1NC(=O)CCS(=O)(=O)c1ccc(Br)cc1	inactive
O=C(CCS(=O)(=O)c1ccc(Br)cc1)NCCc1ccccc1	inactive
Cc1ccccc1NC(=O)CCS(=O)(=O)c1ccc(Br)cc1	inactive
CCN(CC)c1ccc(NC(=O)CCS(=O)(=O)c2ccc(Br)cc2)c(C)c1	inactive
C#CCSc1nc2sc3c(c2c(=O)n1C)CCC3	inactive
CCOc1ccccc1NC(=O)CCS(=O)(=O)c1ccc(Br)cc1	inactive
O=C(CCS(=O)(=O)c1ccc(Br)cc1)Nc1ccc(Br)cc1F	inactive
O=C(CCS(=O)(=O)c1ccc(Br)cc1)Nc1cc(F)ccc1F	inactive
O=C(CCS(=O)(=O)c1ccc(Br)cc1)NC1CCCC1	inactive
COc1ccc(-c2csc3nc(-c4ccc(C)cc4)oc(=O)c23)cc1OC	inactive
CCOc1ccc(NC(=O)CCS(=O)(=O)c2ccc(Br)cc2)cc1	inactive
